In assay [1] the test system is Plasmodium falciparum Sir2 (PF13_0152, Sir2A). In words: pfSir2 binders on small-molecule microarrays, primary screen, biochemical, small-molecule microarray, 635 nm fluorescence (AID 1098).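 Also: score merges spot fluorescence intensity with its signal-to-noise ratio.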 The following applies: small-molecule microarray binding, fluorescence 635 nm; higher = more signal.
A short description of assay [2]: small-molecule microarray binders of probe aDKK1, primary screen, biochemical, biotinylated probe, 635/667 nm fluorescence (AID 1099).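 Also: score merges 667nm spot fluorescence with signal to noise across triplicate slides.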 Conditions: higher = more signal.
The nature of assay [3]: small-molecule microarray binders of probe aCHRDL2, primary screen, biochemical, biotinylated probe, 635/667 nm fluorescence (AID 1100). The following applies: higher = more signal.
Assay [4] can be described thus: splicing luciferase reporter signal modulators, primary screen, spliceosome inhibition project, cell-based, HEK293, splice +/- reporter (AID 1101).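 Also: HEK293 cells carrying a splicing-competent luciferase reporter gene; test concentration not given here.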 Conditions: luminescence, 24 h, higher = more signal, called active from +8 up or from −8 down. In general terms: A reporter such as luciferase makes a cellular process visible.
The target in assay [5] is Fibroblast growth factor 10 (Homo sapiens) (UniProt O15520). Kind of assay: FGF10 binders on small-molecule microarrays, primary screen, biochemical, small-molecule microarray, 635 nm fluorescence (AID 1102). The following applies: FGF10 binding, fluorescence 635 nm, higher = more signal.
Assay [6] relates to glycogen synthase kinase-3 (GSK3A per assay name; protocol says GSK3B). In words: GSK3 binders on small-molecule microarrays, primary screen, biochemical, small-molecule microarray, 635 nm fluorescence, GSK3A (AID 1103). Also: the record names both GSK3A and GSK3B. Conditions: small-molecule microarray binding, fluorescence 635 nm; higher = more signal.
Assay [7] concerns the target Epidermal growth factor receptor (Homo sapiens) (UniProt P00533). In words: EGFR binders on small-molecule microarrays, primary screen, biochemical, small-molecule microarray, 635 nm fluorescence (AID 1104).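 Also: score merges 667 nm emission intensity with spot signal to noise over triplicate slides.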 The following applies: EGFR binding, higher = more signal.
In assay [8] the target is Follistatin-related protein 3 (Homo sapiens) (UniProt O95633). In words: FSTL3 binders on small-molecule microarrays, primary screen, biochemical, small-molecule microarray, 635 nm fluorescence (AID 1105).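 Also: score merges emission near 667 nm and signal to noise per printed spot across three slides.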 The following applies: FSTL3 binding, higher = more signal.
For assay [9], the target named is Dickkopf-related protein 1 (Homo sapiens) (UniProt O94907). In words: DKK1 binders on small-molecule microarrays, primary screen, biochemical, small-molecule microarray, 635 nm fluorescence scan (AID 1106).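 Also: score merges emission near 667 nm with signal to noise over three replicate slides.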 Conditions: DKK1 binding, higher = more signal.
Assay [10] concerns Inhibin beta A chain (activin A). Kind of assay: INHBA (activin A) binders on microarrays, primary screen, biochemical, small-molecule microarray, 635 nm fluorescence scan (AID 1107).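 Also: mouse activin A protein probed at 4.33 µg/mL on printed slides; score merges bound-protein fluorescence near 667 nm with spot signal-to-noise.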 The following applies: small-molecule microarray binding, higher = more signal.
The subject of assay [11] is Human papillomavirus type 1a protein E7 (residues 44-93). Kind of assay: HPV1a E7 fragment binders on microarrays, primary screen, biochemical, small-molecule microarray, residues 44-93, 635 nm fluorescence (AID 1108).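 Also: E7 fragment applied at 1 µg/mL in TBST for 1 h at 4 C; score combines spot fluorescence with its signal to noise ratio.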 The following applies: small-molecule microarray binding, fluorescence 635 nm; higher = more signal.
The nature of assay [12]: modulators of HCV replicon luciferase signal, primary screen, HCV replication inhibitor project, Huh7 cells, luciferase reporter (AID 1109).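 Also: huh7 hepatoma cells harbouring a luciferase neomycin HCV replicon reporter; luciferase luminescence as measure of HCV replicon replication; test concentration not given here.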 Conditions: 48 h, higher = more signal. A general note: A replicon is a self-replicating genome or part of one, used to study replication in cells.
In assay [13] the target is Left-right determination factor 2 (Homo sapiens) (UniProt O00292). Kind of assay: LEFTY2 binders on small-molecule microarrays, primary screen, biochemical, small-molecule microarray, 635 nm fluorescence scan (AID 1110). Conditions: LEFTY2 binding, higher = more signal.
The target of assay [14] is Calmodulin-1 (Homo sapiens) (UniProt P0DP23). In words: CALM1 binders on microarrays, EGTA buffer, profiling panel, biochemical, small-molecule microarray, Cy5-labelled CALM1 (AID 1111).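 Also: labelled calmodulin applied in Tris saline Tween buffer holding calcium plus EGTA and DTT.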 Conditions: Cy5-CALM1 binding fluorescence, higher = more signal.
Assay [15] has the same target. Kind of assay: calcium-bound CALM1 binders on microarrays, profiling panel, artefact control for SMM control-protein annotation, biochemical, small-molecule microarray, Cy5-labelled CALM1, plus calcium (AID 1112).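 Also: score merges spot fluorescence with signal to noise from triplicate slides.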 Conditions: Cy5-CALM1 binding fluorescence, higher = more signal.
Assay [16] is described as follows: small-molecule microarray binders of probe aWnt5a, primary screen, biochemical, biotinylated probe, 635/667 nm fluorescence (AID 1113).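 Also: score merges 667 nm fluorescence intensity with signal-to-noise per printed feature.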 Conditions: higher = more signal.
Assay [17] can be described thus: small-molecule microarray binders of probe aShh, primary screen, biochemical, biotinylated probe, 635/667 nm fluorescence (AID 1114).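 Also: probe is biotin-labelled aShh protein from a stem cell growth factor screen; measures binding of labelled protein to compounds printed on the slide; score merges feature fluorescence at 667 nm with signal-to-noise.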 Conditions: higher = more signal.
A short description of assay [18]: small-molecule microarray binders of probe aNog, primary screen, biochemical, biotinylated probe, 635/667 nm fluorescence (AID 1115).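 Also: probe is biotinylated aNog protein used at 0.15 µg/mL for 1 h at 4 C; z-score combines 667 nm fluorescence of each spot with its signal to noise.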 The following applies: higher = more signal.
In assay [19] the target is Torsin-1A-interacting protein 1 (Homo sapiens) (UniProt Q5JTV8). Kind of assay: LAP1 binders from COS7 cell lysate, primary screen, small-molecule microarray, 635/667 nm fluorescence (AID 1116). The following applies: COS7-hLAP1 lysate binding, 635 nm fluorescence, higher = more signal.
Assay [20] addresses Alpha-bungarotoxin (Bungarus multicinctus) (UniProt P60615). Kind of assay: alpha-bungarotoxin binders on microarray, profiling panel, artefact control for SMM control protein annotation, biochemical, small-molecule microarray, Alexa647 label, 635/667 nm fluorescence (AID 1117). The following applies: alpha-BTX-A647 binding fluorescence, higher = more signal.

Results on six compounds are retold here after PubChem BioAssay.

The source made the active and inactive calls.

Torsin-1A-interacting protein 1 (Homo sapiens), sequence (Q5JTV8 whole entry, looked up): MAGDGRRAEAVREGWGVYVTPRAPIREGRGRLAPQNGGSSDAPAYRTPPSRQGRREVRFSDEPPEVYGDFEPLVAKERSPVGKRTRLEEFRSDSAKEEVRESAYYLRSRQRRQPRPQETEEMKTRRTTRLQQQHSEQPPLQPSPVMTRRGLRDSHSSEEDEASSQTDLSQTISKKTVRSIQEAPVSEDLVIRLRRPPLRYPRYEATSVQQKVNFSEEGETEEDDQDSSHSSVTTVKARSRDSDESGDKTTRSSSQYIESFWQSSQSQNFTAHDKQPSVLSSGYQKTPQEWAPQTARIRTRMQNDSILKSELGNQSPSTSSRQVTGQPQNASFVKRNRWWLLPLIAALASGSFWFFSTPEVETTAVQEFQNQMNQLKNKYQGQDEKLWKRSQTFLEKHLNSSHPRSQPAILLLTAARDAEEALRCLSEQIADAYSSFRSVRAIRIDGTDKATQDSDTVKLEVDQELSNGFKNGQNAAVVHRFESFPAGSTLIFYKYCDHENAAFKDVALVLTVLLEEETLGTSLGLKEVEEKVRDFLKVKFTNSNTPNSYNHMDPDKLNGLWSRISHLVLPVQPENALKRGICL
Alpha-bungarotoxin (Bungarus multicinctus), sequence (P60615 whole entry, looked up): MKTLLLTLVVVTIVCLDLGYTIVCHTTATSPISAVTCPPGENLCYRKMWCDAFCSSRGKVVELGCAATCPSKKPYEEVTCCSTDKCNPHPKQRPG
Left-right determination factor 2 (Homo sapiens), sequence (O00292 whole entry, looked up): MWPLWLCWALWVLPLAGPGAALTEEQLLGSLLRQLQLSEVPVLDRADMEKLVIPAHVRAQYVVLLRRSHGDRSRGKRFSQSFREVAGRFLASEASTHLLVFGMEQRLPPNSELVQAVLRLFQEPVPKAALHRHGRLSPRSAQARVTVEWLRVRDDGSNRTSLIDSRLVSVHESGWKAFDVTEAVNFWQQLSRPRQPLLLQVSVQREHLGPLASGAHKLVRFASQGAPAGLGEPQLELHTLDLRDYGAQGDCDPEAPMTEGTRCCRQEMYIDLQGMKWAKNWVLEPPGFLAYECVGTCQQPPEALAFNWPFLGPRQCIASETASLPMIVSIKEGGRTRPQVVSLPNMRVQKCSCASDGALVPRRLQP
Epidermal growth factor receptor (Homo sapiens), sequence (P00533 whole entry, looked up): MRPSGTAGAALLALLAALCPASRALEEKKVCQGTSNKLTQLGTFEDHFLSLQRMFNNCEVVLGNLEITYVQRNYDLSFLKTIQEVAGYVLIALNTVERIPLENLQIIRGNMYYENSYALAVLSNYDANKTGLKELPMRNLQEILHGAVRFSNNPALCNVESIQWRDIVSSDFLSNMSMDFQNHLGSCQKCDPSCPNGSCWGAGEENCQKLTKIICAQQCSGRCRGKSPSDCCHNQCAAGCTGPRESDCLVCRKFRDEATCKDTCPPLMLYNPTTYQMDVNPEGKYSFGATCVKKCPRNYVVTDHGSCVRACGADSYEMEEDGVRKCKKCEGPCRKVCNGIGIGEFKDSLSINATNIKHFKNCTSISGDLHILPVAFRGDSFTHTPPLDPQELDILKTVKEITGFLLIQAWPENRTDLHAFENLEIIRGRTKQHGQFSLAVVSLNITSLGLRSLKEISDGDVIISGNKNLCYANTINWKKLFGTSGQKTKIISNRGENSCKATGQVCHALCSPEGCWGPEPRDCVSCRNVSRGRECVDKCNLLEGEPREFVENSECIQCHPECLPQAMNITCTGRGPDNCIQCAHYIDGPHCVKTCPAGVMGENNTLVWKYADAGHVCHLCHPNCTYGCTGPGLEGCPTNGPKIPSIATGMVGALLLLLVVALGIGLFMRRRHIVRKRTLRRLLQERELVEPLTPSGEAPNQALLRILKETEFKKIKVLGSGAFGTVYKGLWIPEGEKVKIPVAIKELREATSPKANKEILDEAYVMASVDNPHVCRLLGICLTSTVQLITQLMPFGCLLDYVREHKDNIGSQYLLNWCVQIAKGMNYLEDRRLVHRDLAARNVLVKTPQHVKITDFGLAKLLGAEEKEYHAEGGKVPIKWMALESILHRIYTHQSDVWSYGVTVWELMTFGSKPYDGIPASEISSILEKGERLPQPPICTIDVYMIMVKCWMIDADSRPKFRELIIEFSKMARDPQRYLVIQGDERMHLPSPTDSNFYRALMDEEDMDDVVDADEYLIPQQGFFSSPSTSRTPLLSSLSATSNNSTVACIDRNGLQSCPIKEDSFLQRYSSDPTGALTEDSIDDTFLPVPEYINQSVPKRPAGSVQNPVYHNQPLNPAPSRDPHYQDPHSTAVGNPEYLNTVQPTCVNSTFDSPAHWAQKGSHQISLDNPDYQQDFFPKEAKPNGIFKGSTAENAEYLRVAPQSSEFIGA
Fibroblast growth factor 10 (Homo sapiens), sequence (O15520 whole entry, looked up): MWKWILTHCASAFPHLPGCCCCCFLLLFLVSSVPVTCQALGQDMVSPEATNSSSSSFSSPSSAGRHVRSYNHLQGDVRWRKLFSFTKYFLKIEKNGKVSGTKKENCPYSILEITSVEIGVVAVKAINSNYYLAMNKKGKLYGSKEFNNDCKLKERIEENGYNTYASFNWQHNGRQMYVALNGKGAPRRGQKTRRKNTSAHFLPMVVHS
Follistatin-related protein 3 (Homo sapiens), sequence (O95633 whole entry, looked up): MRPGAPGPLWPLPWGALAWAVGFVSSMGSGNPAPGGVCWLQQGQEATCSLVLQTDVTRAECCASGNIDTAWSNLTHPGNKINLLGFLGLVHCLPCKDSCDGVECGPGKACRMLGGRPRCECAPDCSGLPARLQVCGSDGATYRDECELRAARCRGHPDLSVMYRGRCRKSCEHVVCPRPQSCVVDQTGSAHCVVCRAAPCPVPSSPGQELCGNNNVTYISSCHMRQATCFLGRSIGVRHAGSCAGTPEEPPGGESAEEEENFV
Dickkopf-related protein 1 (Homo sapiens), sequence (O94907 whole entry, looked up): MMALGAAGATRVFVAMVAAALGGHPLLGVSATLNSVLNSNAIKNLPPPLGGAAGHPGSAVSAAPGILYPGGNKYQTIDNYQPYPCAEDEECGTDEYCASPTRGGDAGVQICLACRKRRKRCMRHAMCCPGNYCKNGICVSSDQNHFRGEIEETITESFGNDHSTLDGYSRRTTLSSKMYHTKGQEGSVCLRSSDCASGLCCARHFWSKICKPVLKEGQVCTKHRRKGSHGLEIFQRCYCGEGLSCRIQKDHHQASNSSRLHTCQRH

Turning to `CCOc1cc(C(O)C2C=CC3C(=O)N(c4ccccc4)C(=O)C3N2Nc2ccc(C(C)C)cc2)ccc1O` (stereo not given), the composite z-score in assay [1] is 1.5; in [2], 0.712; in assay [3], 1.01; in [5], 0.726; in assay [6] it was 1.05; in assay [7] it was 0.147. In addition, the composite z-score was 0.912 in assay [8]; -0.332 in [9]; 0.73 in [10]; 1.45 in assay [11]; -0.211 in [13]; 0.983 in [14]. Besides, the composite z-score was -0.0316 in assay [15]; 0.0433 in [16]; -0.0119 in assay [17]; 1.2 in [18]; -0.102 in assay [19]; 1.91 in assay [20]. The z-score in assay [4] was 0.21 (inactive); in [12] it was -0.517.
Turning to `C=CC[C@@]1(C(=O)N2CCCCC2)N=C(c2ccc(OCCCO)cc2)O[C@@H]1c1ccccc1CN=[N+]=[N-]`, the composite z-score in [1] was 1.23; in [2] it was 0.952; in [3], 1.04; in assay [5], 0.666; in [6] it was -0.0684; in [7], 0.17. The composite z-score was 1.15 in assay [8]; -0.187 in assay [9]; 0.711 in assay [10]; 1.48 in assay [11]; 0.0868 in assay [13]; 1.75 in [14]. Besides, the composite z-score in [15] turned out to be 0.797; in assay [16], 0.104; in [17] it was 0.57; in [18] it was 1.18; in assay [19], 1.76; in [20], 2.05. Besides, the z-score in [4] was -0.431 (inactive); in assay [12], -2.39.
In the case of `C=CC[C@@]1(C(=O)N2CCCCC2)N=C(c2ccc(OCCCO)cc2)O[C@@H]1c1ccccc1N=[N+]=[N-]`, the composite z-score came out at 0.763 in assay [1]; 1.19 in assay [2]; 1.07 in assay [3]; 0.925 in assay [5]; 0.742 in assay [6]; 0.249 in assay [7]. For the same compound, the composite z-score in assay [8] is 0.657; in [9] it was -0.0197; in [10], 1.03; in assay [11], 1.46; in assay [13] it was 0.227; in assay [14], 1.27. In addition, the composite z-score in assay [15] is 0.613; in [16] it was 0.0472; in assay [17] it was 0.214; in [18] it was 1.54; in [19] it was 1.05; in [20] it was 2.11. Besides, the z-score is -0.212 (inactive) in [4] and -1.62 in assay [12].
In the case of `COCCOC(=O)N1C(=O)[C@@]2(c3cc(C#CCCO)ccc31)[C@H](c1ccc(OCCO)cc1)N1[C@H](c3ccccc3)[C@H](c3ccccc3)OC(=O)[C@H]1[C@@H]2C(N)=O`, the composite z-score in [1] was 0.923; in assay [2] it was 0.0909; in [3], -0.0603; in assay [5] it was 0.874; in [6] it was 1.3; in assay [7], 0.587. The composite z-score in assay [8] turned out to be 0.829; in assay [9], 0.441; in assay [10], 0.257; in assay [11] it was 1.44; in assay [13], 0.606; in assay [14] it was 0.852. Besides, the composite z-score was found to be 0.278 in assay [15]; 0.0136 in [16]; 0.171 in [17]; 0.226 in assay [18]; 0.918 in assay [19]; 0.338 in [20]. The z-score was -1.59 (inactive) in assay [4] and -1.13 in assay [12].
Regarding `COC(=O)C(CC#Cc1ccc2c(c1)[C@]1(C(=O)N2)[C@H](c2ccccc2OCCO)N2[C@H](c3ccccc3)[C@H](c3ccccc3)OC(=O)[C@H]2[C@@H]1C(=O)O)C(=O)OC`, the composite z-score in assay [1] was determined as 1.49; in [2], 0.666; in assay [3] it was 0.0004; in assay [5], 0.738; in assay [6], 0.93; in assay [7], 0.28. For the same compound, the composite z-score in assay [8] amounted to 0.356; in [9] it was 0.278; in assay [10], 1.04; in assay [11], 1.43; in assay [13] it was 0.17; in assay [14], 1.61. Besides, the composite z-score worked out at 0.701 in [15]; 0.0597 in [16]; 0.218 in [17]; 0.0258 in [18]; 0.967 in assay [19]; 1.94 in [20]. The z-score in [4] was -0.597 (inactive); in [12] it was -0.567.
Take `COC(=O)c1c(CC[C@@H](CO)NC(=O)N[C@@H](Cc2ccccc2)Cn2cc(-c3ccccn3)nn2)oc(C(=O)N2CCOCC2)c1C(=O)OC`: the composite z-score was 0.327 in [1]; -0.299 in assay [2]; -0.247 in assay [3]; 0.136 in assay [5]; -0.27 in assay [6]; -0.002 in assay [7]. For the same compound, the composite z-score was 0.172 in assay [8]; -0.296 in [9]; 0.119 in assay [10]; -0.593 in assay [11]; 0.0348 in assay [13]; -0.194 in assay [14]. For the same compound, the composite z-score was 0.0715 in assay [15]; -0.204 in assay [16]; 0.0796 in assay [17]; 0.151 in assay [18]; 0.167 in assay [19]; 0.0762 in assay [20]. Also, the z-score was 0.373 (inactive) in assay [4] and 0.209 in [12].
